According to PubChem BioAssay (Tox21):
Records with an inconclusive call do not appear. Values without a mark were called inactive. Active and inactive are the calls of the source. The call rests on the fitted dose curve; in most records, active means well fitted cell-killing curve with a large enough effect in the repeat runs; inconclusive means weak or mixed curves, or effect the other way; inactive means no such curve, though single readings can be large or run the other way.

Test: qHTS assay to identify small molecule antagonists of the sonic hedgehog signaling (Shh) pathway - cell viability counter screen (AID 1259367); further: nearly all actives have a fitted effect of over 55% in size
Settings: NIH/3T3 Gli1-Luc viability, CellTiter-Fluor, 24 h; series mostly up to 92.4 µM; viability change, negative = cytotoxic: at the top concentration
Method in brief: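 Viability was read by CellTiter-Fluor fluorescence in the same wells, reagent added 23 hr into compound treatment and incubated 1 hr at 37C. The 3T3 Gli1-Luc reporter cells (2,000/well) received conditioned medium after compound and ran 24 hr.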
On the % scale 0 is the no-effect control and ±100 the full control effect; potency means the concentration at half of the fitted maximal effect.

| SMILES | viability change, negative = cytotoxic | Potency |
| --- | --- | --- |
| O=C=Nc1cccc(C(F)(F)F)c1 | 14.1% | – |
| CCCCCCCC/C=C\CCCCCCCCCCCC(=O)O | 0.0454% | – |
| CC(=O)OCC(=O)NCCCOc1cccc(CN2CCCCC2)c1 | 0.292% [at 42.5 µM] | – |
| O=C1Cc2cc(Cl)ccc2N1 | -0.479% [at 42.5 µM] | – |
| Cc1cc(O)c(C)c(C)c1O | 0.653% [at 42.5 µM] | – |
| C/C=C/C=C/C=O | -2.46% | – |
| CN(C)CCN1C(=O)c2ccccc2N(C)c2ccccc21 | -13.9% [at 42.5 µM] | – |
| CCCCCCC(C)(C)C(=O)O | 6.36% | – |
| C=C1C[C@@]23CC[C@H]4[C@@](C)(CCC[C@@]4(C)C(=O)O[C@@H]4O[C@H](CO)[C@@H](O)[C@H](O)[C@H]4O)[C@@H]2CC[C@]1(O[C@@H]1O[C@H](CO)[C@@H](O)[C@H](O[C@@H]2O[C@H](CO)[C@@H](O)[C@H](O)[C@H]2O)[C@H]1O[C@@H]1O[C@H](CO)[C@@H](O)[C@H](O)[C@H]1O)C3 | 1.63% | – |
| O=C(/C=C/c1ccccc1)OCCc1ccccc1 | 0.233% | – |
| C[C@@H]1CC(=O)NN=C1c1ccc(NN=C(C#N)C#N)cc1 | – | 13.3 µM (active) |
| C[C@@H](O)[C@H]1C(=O)N2C(C(=O)O)=C([C@H]3CCCO3)S[C@H]12 | 0.274% [at 42.5 µM] | – |
| O=C(Cn1ccnc1[N+](=O)[O-])NCCO | 3.27% [at 42.5 µM] | – |
| O=C(/C=C/c1ccc(O)c(O)c1)O[C@@H]1C[C@@](OC(=O)/C=C/c2ccc(O)c(O)c2)(C(=O)O)C[C@@H](O)[C@@H]1O | -8.35% [at 42.5 µM] | – |
| O=C1c2ccccc2C(=O)C1c1ccc(Br)cc1 | -8.38% [at 42.5 µM] | – |
| CCn1cc(C(=O)O)c(=O)c2cc(F)c(N3CCNCC3)cc21 | 5.58% [at 42.5 µM] | – |
| C=C(C)[C@@H]1CCC2=CCC[C@@H](C)[C@]2(C)C1 | -14.1% | – |
| C1COC1 | 2.77% | – |
| Cc1cc(C)cc(N)c1 | 0.77% | – |
| CCN(CC)CCNC(=O)COc1ccc(OC)cc1 | -1.2% [at 42.5 µM] | – |
| NC(=O)c1ccncc1 | 0.604% | – |
| Cc1cscn1 | -7.88% | – |
| CCOc1cccc(-n2cc(C(=O)N3CCN(c4cc(C(=O)O)c5ccccc5c4)CC3)nc2-c2ccc(C)cc2)c1 | -4.45% | – |
| O=C1Cc2ccccc2N1c1c(Cl)cccc1Cl | -8.03% | – |
| CCC(=O)OC | 8.19% | – |
| C=CCc1ccccc1OCC(O)CNC(C)C (stereo not given) | -2.51% [at 42.5 µM] | – |
| OC1(c2ccccc2)CCNCC1 | 0.966% [at 42.5 µM] | – |
| COC(=O)[C@H]1[C@H]2C[C@@H]3c4[nH]c5cc(OC)ccc5c4CCN3C[C@H]2C[C@@H](OC(=O)/C=C/c2ccc(O)c(OC)c2)[C@@H]1OC | -13.7% [at 42.5 µM] | – |
| O=C(OC(=O)c1ccccc1)c1ccccc1 | 0.566% | – |
| CCOC(=O)[C@H](CCc1ccccc1)N[C@@H](C)C(=O)N(CC(=O)O)C1Cc2ccccc2C1 | -7.46% [at 42.5 µM] | – |
